This is a sample that favours compounds with a hit; in the whole collection about 1% have one here.
Mtb hypoxia rep: Mtb hypoxia fluorescent reporter inhibition; M. tuberculosis hypoxia-regulated fluorescent reporter, fluorescence; fluorescence inhibition, % (concentration not given with the values); 300,000 compounds, 0.1% hits; AID 1159583; in the data active = fluorescence inhibition mostly above about 23%, no sharp cut-off; inactive = mostly below about 17%
ugtP null kill: kills S. aureus RN4220 lacking UgtP. S. aureus RN4220 ugtP deletion, OD600 growth, 16 h. growth inhibition, % (no concentration beside the values). 330,000 compounds, 0.54% hits. AID 1259309; in the data active = growth inhibition above about 68%;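 note: plate controls were untreated wells for no effect and antibiotic for full effect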
Mtb betalactam: beta-lactam sensitization of Mtb H37Rv; M. tuberculosis H37Rv growth with meropenem, percent inhibition; inhibition, % at 25 µM; 330,000 compounds, 0.27% hits; AID 434955; call rule not given here;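 note: growth measured after seven days incubation then overnight dye step; 0% = bacteria only wells and 100% = bacteria with antibiotic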
SSB-PriA inh: inhibitors of Klebsiella pneumoniae PriA binding to SSB C-terminal tail | AlphaScreen SSBct-PriA binding, biotinylated peptide | inhibition, % at 33 µM | 430,000 compounds, 0.6% hits | AID 1272365; in the data active = inhibition mostly above about 37%, no sharp cut-off; inactive = mostly below about 20%;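 note: plate controls were negative control peptide for no effect and reference peptide for full effect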
RN4220 kill: kills Staphylococcus aureus RN4220; 330,000 compounds, 0.33% hits; inhibition, % (concentration not given with the values); S. aureus RN4220 growth, OD600, 16 h; in the data active = inhibition above about 85%;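 note: plate controls were untreated cells for no effect and reference antibiotic for full effect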
Numbers without * were called inactive; u = inconclusive; x = not tested or not shown; + = active, no number; ! = not confirmed by another sample.

SMILES	Mtb hypoxia rep	ugtP null kill	Mtb betalactam	SSB-PriA inh	RN4220 kill
Cc1ccccc1C=CC(=O)c1ccc([N+](=O)[O-])o1	21	101*	x	x	33
Cc1ccc(Cl)cc1S(=O)(=O)NC1CC2CCC(C1)N2S(C)(=O)=O (stereo not given)	x	x	x	-14	x
CCn1c(C)c(C(C)=O)c(N2CCN(c3ccccc3)CC2)nc1=S	x	6	-15	3	3
O=C(Nc1ccc(S(=O)(=O)N2CCOCC2)cc1)c1cccs1	x	-1	-4	-14	1
Cc1cccc(Nc2c([N+](=O)[O-])cc(C(=O)N3CC(=O)Nc4ccccc43)cc2[N+](=O)[O-])c1	x	x	70	8	x
O=C(CSc1nnc(CCN2C(=O)c3cccc4cccc(c34)C2=O)n1-c1ccccc1)N1CCN(CCO)CC1	x	x	x	-6	x
CCCCCCCCCCOC(=O)C[N+](C)(C)C/C=C(/C)Cl	1	100*	-4	-17	16
COc1ccccc1N=Nc1ccc(N)c(C)c1	17	9	50	73*	10
CCn1ccnc1CN(C)C(=O)c1cc(COc2ccc(OC)c3ccccc23)on1	0	-16	93	39*	-1
Cc1cc(=O)[nH]c(NN=Cc2c(O)n(-c3ccccc3)c(=O)c3ccccc23)n1	x	x	x	85*	x
CCn1cc(NC(=O)Nc2ccc(OC(F)F)cc2)c2ccccc21	x	x	x	40*	x
CCOC(=O)C1CCN(c2c(C(=O)c3ccccc3)cnc3ccc(CC)cc23)CC1	1	94*	-5	2	39
O=C(CCc1ccccc1)N(CCn1cccn1)c1nc2ccccc2s1	x	x	x	-11	x
O=C(C=Cc1cccc([N+](=O)[O-])c1)c1ccc([N+](=O)[O-])o1	x	100*	x	x	100*
O=S(=O)(NC1CCCC(O)C1)c1ccc2c(c1)CCCC2 (stereo not given)	x	x	x	-1	x
Cc1cccn2cc(-c3ccc(NC(=O)C4c5ccccc5Oc5ccccc54)cc3)nc12	x	x	x	-16	x
CCC(C(=O)NC1CCN(C)CC1)c1ccccc1 (stereo not given)	10	4	-8	-12	3
O=S(=O)(c1ccc(Cl)cc1)N1CCC(c2nnc(-c3ccco3)o2)CC1	x	x	x	-12	x
O=c1ccc(-c2ccco2)nn1CCCNS(=O)(=O)c1ccc(C(F)(F)F)cc1	x	x	x	-11	x
CN(Cc1c(F)cccc1Cl)C(=O)c1cc2ccccc2o1	-3	2	4	-21	15
COC(=O)Cn1c(=NC(=O)C2COc3ccccc3O2)sc2cc(C)cc(C)c21 (stereo not given)	x	x	x	-7	x
O=C(NC(=S)Nc1ccccc1N1CCCC1)c1ccccc1[N+](=O)[O-]	6	79	15	57*	17
Cc1cc(C)c2sc(N(CCN(C)C)C(=O)c3ccc4ccccc4c3)nc2c1	11	-8	39	43*!	-4
Cc1ccc(S(=O)(=O)N(c2nc(N(C)C)nc(N(C)C)n2)n2cnnc2)cc1	-10	98*	4	-24	94*
CCCN(CCC)S(=O)(=O)c1ccc(C(=O)Nc2nnc(-c3cccc(OC)c3)o2)cc1	-5	100*	97	-7	99*
SMILES	Mtb hypoxia rep	ugtP null kill	Mtb betalactam	SSB-PriA inh	RN4220 kill
C[C@](O)(CNS(=O)(=O)c1cc2c3c(c1)CCN3C(=O)CC2)c1ccc2c(c1)OCO2	x	x	x	-12	x
O=c1c2sccc2nc(SCc2nc(-c3ccc4c(c3)OCO4)no2)n1-c1ccc(F)cc1	x	x	x	1	x
COC(=O)c1ccc(C(=O)Nc2ccc(N)cc2N)cc1	15	-7	-4	40*	-12
CC(C)OCc1ccc(O)c2ncccc12	x	x	x	87*	x
O=C(NN=Cc1c(O)ccc2ccccc12)C1CC1	8	90*	x	-3	73
Cn1cc(C(=O)NCC2CCN(C(=O)Oc3ccccc3)CC2)nn1	x	x	x	9	x
CC(=NNc1ccnc2cc(Cl)ccc12)c1ccc(N)cc1	5	1	x	71*	2
O=c1[nH]sc2cc(F)ccc12	4	87*	x	-4	98*
COc1cc(NC(=O)CSc2ccc(-c3ccccn3)nn2)cc(OC)c1	9	-2	100	78*	1
NS(=O)(=O)c1ccc2c(c1)C(=O)c1ccccc1C2=O	x	x	x	11	x
CC1CCC(C(C)C)C(OC(=O)Cn2c(-c3ccc(Br)cc3)[n+](C)c3ccccc32)C1 (stereo not given)	x	100*	100	10	100*
COc1ccc(S(=O)(=O)Nc2ccc3c(c2)N(C(=O)C2CCCC2)CC3)c(C)c1	x	x	x	15	x
Cc1ccc(NC(=O)C(OC(=O)c2ccccc2Cl)c2ccccc2)cc1Cl (stereo not given)	-2	17	-1	-5	-6
CCN1/C(=C/c2ccc3cc(C)ccc3[n+]2CC)Sc2ccc3sccc3c21	x	101*	100	1	100*
FC(F)(F)c1ccc2c(c1)N(CCCN1CCN(CCCl)CC1)c1ccccc1S2	x	101*	-1	7	100*
C#CCN(C)Cc1ccc(O)c2ncccc12	x	x	x	110*	x
COc1ccc(C[C@](C)(O)CNS(=O)(=O)c2cccs2)cc1	x	x	x	-17	x
COc1ccc2cc(C(=O)NCCCN3CCCC3=O)[nH]c2c1	14	7	-1	40*	2
Cc1ncc(C[n+]2csc(CCOC(=O)CC34CC5CC(CC(C5)C3)C4)c2C)c(N)n1	-4	-4	-2	-2	-1
O=C(NC(NC(=S)Nc1cccc(Cl)c1)C(Cl)(Cl)Cl)OCc1ccccc1 (stereo not given)	-3	96*	6	-5	90*
CCn1nc(C)cc1-c1nnc(Sc2ncc([N+](=O)[O-])s2)n1C	16	91*	3	-31	48
CC1(C)COCN1S(=O)(=O)c1ccc(C(=O)Nc2nnc(-c3ccc(Cl)s3)o2)cc1	5	98*	96	-5	100*
CC12CC(NC(=O)N1c1cccc(C(=O)N3CCN(c4ccc(F)cc4)CC3)c1)c1ccccc1O2 (stereo not given)	x	x	x	1	x
CCCOc1ccc(CCCN=C(N)N)cc1Cl	7	101*	-15	-1	37
CCC(C)C1CN(C(C)CN2CCCC2CN2C(N)=NCC2CC(C)C)C(=N)N1CCc1ccc(Cl)c(Cl)c1 (stereo not given)	x	99*	x	x	101*
SMILES	Mtb hypoxia rep	ugtP null kill	Mtb betalactam	SSB-PriA inh	RN4220 kill
O=C1CCCCC1=CNc1ccccc1C(=O)O	x	x	x	-14	x
Cc1cc(C)nc(N=C(N)Nc2ccc(CC(=O)OC(C)C)cc2)n1	x	x	x	3	x
CC(C)(C)NC(=O)Cc1csc2nc(-c3ccc(F)cc3)cn12	x	x	x	-9	x
Cc1nnc(SCC2=C(C(=O)O)N3C(=O)C(NC(=O)Cn4nc(C(F)F)c(Cl)c4C)C3SC2)s1 (stereo not given)	x	100*	66	0	100*
Cc1ccc(OCc2ccc(-c3nc(C#N)c(NCCCn4ccnc4)o3)o2)cc1	x	x	x	60*!	x
COc1ccc(OC)c(-c2cc(C(=O)NCc3cncc(-c4cccs4)c3)n(C)n2)c1	x	x	x	9	x
CCC1Oc2ccccc2N(CC(=O)NC2CCCCC2)C1=O (stereo not given)	1	101*	-2	-7	10
Oc1ccc(-c2[nH]ncc2Oc2ccccc2)c(O)c1O	x	x	x	37	x
O=C(Nc1nnc(-c2ccc3c(c2)OCCO3)o1)c1ccc(Cc2ccccc2)cc1	8	100*	73	-15	99*
